Our source for the growth values is PubChem BioAssay (NCI).

Molecules are shown by their SMILES. The panel holds about 83,000 compounds, 20% with a hit somewhere; the sample as a whole holds those more often.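 How to read the values: 0–100, growth inhibition (40 = 60% inhibited); 0, no net growth; -100 to 0, cell death (-40 = 40% of starting cells died; -100 = all dead).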 Values without a mark were called inactive. Active and inactive are the calls of the source. Rule for the calls: active = growth percent below 10; inactive = the rest.

Among the test systems are SR leukemia; RPMI-8226 leukemia; OVCAR-8 ovarian; OVCAR-5 ovarian; OVCAR-4 ovarian; SK-OV-3 ovarian; IGROV1 ovarian; OVCAR-3 ovarian; HS 578T breast; NCI/ADR-RES ovarian.
Test in all cases: NCI-60 one-dose screen, 48 h (100 = growth as untreated, 0 = no growth, -100 = all killed)
Holding throughout (settings): 10 µM

As for `NC1=NC(c2ccc(Cl)cc2)C2=C(N1)/C(=C/c1ccc(Cl)cc1)CCC2` (stereo not given), the growth with SR leukemia is 20.8%; in the assay with RPMI-8226 leukemia, -12.4% (active); in the assay on OVCAR-8 ovarian, 41.2%; in the assay with OVCAR-5 ovarian, 112%; with OVCAR-4 ovarian, 76.1%; in the assay with SK-OV-3 ovarian it was 80.6%. The growth was 85.2% in the assay on IGROV1 ovarian, 39.1% in the assay with OVCAR-3 ovarian, 100% with HS 578T breast and 92.9% in the assay with NCI/ADR-RES ovarian.
For `O=C(CNc1nnc(-c2cccnc2SCc2ccccc2)s1)Nc1nc(Cl)cc(Cl)n1`, the growth in the assay with SR leukemia was 98.5%; in the assay on RPMI-8226 leukemia, 108%; in the assay on OVCAR-8 ovarian, 118%; in the assay with OVCAR-5 ovarian, 109%; in the assay with OVCAR-4 ovarian, 103%; in the assay on SK-OV-3 ovarian, 99.2%. For the same molecule, the growth in the assay with IGROV1 ovarian was 96.6%; in the assay on OVCAR-3 ovarian, 106%; in the assay with HS 578T breast it was 130%; in the assay with NCI/ADR-RES ovarian, 114%.
As for `O=C(O)c1cc([N+](=O)[O-])ccc1Oc1ccccc1`, the growth is 91% in the assay on SR leukemia; 97.8% in the assay with RPMI-8226 leukemia; 97% with OVCAR-8 ovarian; 101% with OVCAR-5 ovarian; 104% with OVCAR-4 ovarian; 106% with SK-OV-3 ovarian. Further, the growth is 114% in the assay on IGROV1 ovarian, 105% in the assay on OVCAR-3 ovarian, 93.8% in the assay with HS 578T breast and 101% in the assay with NCI/ADR-RES ovarian.
Regarding `CC(C)CCN(CCC(C)C)CC(=O)Nc1ccc(S(=O)(=O)c2ccc(NC(=O)CN(CCC(C)C)CCC(C)C)cc2)cc1`, the growth is 3.98% (active) with SR leukemia; -22.4% (active) with RPMI-8226 leukemia; 21.8% with OVCAR-8 ovarian; 54.3% with OVCAR-5 ovarian; 73.7% in the assay with OVCAR-4 ovarian; 84.3% in the assay on SK-OV-3 ovarian. In addition, the growth was 12.1% in the assay on IGROV1 ovarian, 22.7% with OVCAR-3 ovarian, 65.3% in the assay with HS 578T breast and 59.3% in the assay on NCI/ADR-RES ovarian.
In the case of `CCN(CC)CCOC(=O)c1cc(OCc2ccccc2)c(OCc2ccccc2)c(OCc2ccccc2)c1`, the growth with SR leukemia was 1.2% (active); in the assay on RPMI-8226 leukemia, 32.9%; with OVCAR-8 ovarian it was 56.3%; with OVCAR-5 ovarian it was 83.3%; in the assay with OVCAR-4 ovarian, 75.5%; with SK-OV-3 ovarian it was 100%. For the same molecule, the growth with IGROV1 ovarian is 42.6%; in the assay with OVCAR-3 ovarian, 64.9%; in the assay on HS 578T breast, 66.3%; in the assay with NCI/ADR-RES ovarian it was 52.5%.
With `COc1ccc2c(c1)C(=O)/C(=C/c1ccc([N+](=O)[O-])o1)O2`, the growth in the assay on SR leukemia is 2.34% (active); in the assay with RPMI-8226 leukemia, -3.06% (active); in the assay on OVCAR-8 ovarian it was -71.6% (active); in the assay with OVCAR-5 ovarian, -52.2% (active); in the assay with OVCAR-4 ovarian it was -87% (active); in the assay on SK-OV-3 ovarian it was 48.7%. In addition, the growth is -66.3% (active) with IGROV1 ovarian, -84.5% (active) with OVCAR-3 ovarian, 17.8% with HS 578T breast and 13.4% in the assay on NCI/ADR-RES ovarian.
As for `COc1cc2cc(Oc3ccc(NC(=O)Nc4ccc(Cl)c(Cl)c4)cc3)c(C)nc2cc1OC`, the growth is 18% in the assay on SR leukemia; 4.2% (active) in the assay with RPMI-8226 leukemia; 15% in the assay with OVCAR-8 ovarian; 53% with OVCAR-5 ovarian; 31.9% in the assay on OVCAR-4 ovarian; 28.6% in the assay with SK-OV-3 ovarian. In addition, the growth in the assay on IGROV1 ovarian is 18.6%; with OVCAR-3 ovarian it was -10% (active); in the assay on HS 578T breast, 45.1%; in the assay on NCI/ADR-RES ovarian it was 17.1%.
On to `N#CC1=C(N)Oc2cc(N)ccc2C1c1cccnc1` (stereo not given), for which the growth in the assay on SR leukemia was 70.6%; in the assay with RPMI-8226 leukemia, 106%; in the assay with OVCAR-8 ovarian, 106%; with OVCAR-5 ovarian it was 103%; in the assay on OVCAR-4 ovarian, 80.3%; in the assay on SK-OV-3 ovarian, 93.7%. The growth is 101% in the assay on IGROV1 ovarian, 96.6% in the assay on OVCAR-3 ovarian, 82.4% in the assay with HS 578T breast and 96.2% in the assay with NCI/ADR-RES ovarian.
Turning to `Cc1ccc(S(=O)(=O)N(C)CCCCCC(=O)O)cc1`, the growth in the assay with SR leukemia is 101%; with RPMI-8226 leukemia, 113%; in the assay with OVCAR-8 ovarian it was 103%; with OVCAR-5 ovarian, 101%; in the assay on OVCAR-4 ovarian, 106%; with SK-OV-3 ovarian it was 112%. The growth is 99.4% in the assay on IGROV1 ovarian, 106% in the assay on OVCAR-3 ovarian, 108% in the assay with HS 578T breast and 98.6% in the assay with NCI/ADR-RES ovarian.
As to `O=C(CCCSc1nc(-c2ccccc2)cc(-c2ccc(Cl)cc2)n1)NO`, the growth is 26.3% with SR leukemia; -6.47% (active) in the assay with RPMI-8226 leukemia; 14.2% in the assay on OVCAR-8 ovarian; 9.63% (active) in the assay with OVCAR-5 ovarian; 22.3% in the assay on OVCAR-4 ovarian; 11.7% in the assay on SK-OV-3 ovarian. The growth was 22.3% in the assay with IGROV1 ovarian, 7.27% (active) with OVCAR-3 ovarian, 50.9% in the assay with HS 578T breast and -22% (active) with NCI/ADR-RES ovarian.
For `CO[C@H]1CC(O[C@@H]2/C(C)=C/C[C@@H]3C[C@@H](C[C@]4(C=C[C@H](C)[C@@H](C5CCCCC5)O4)O3)OC(=O)[C@@H]3C=C(C)[C@@H](O)[C@H]4OC/C(=C\C=C\[C@@H]2C)[C@]43O)O[C@@H](C)C1O[C@H]1C[C@H](OC)[C@@H](O)[C@H](C)O1` (stereo not given in full), the growth in the assay with SR leukemia was -52.8% (active); with RPMI-8226 leukemia it was -25.1% (active); in the assay with OVCAR-8 ovarian it was -25.9% (active); in the assay with OVCAR-5 ovarian, -65.3% (active); in the assay on OVCAR-4 ovarian it was -46.8% (active); in the assay with SK-OV-3 ovarian, -84.1% (active). In addition, the growth in the assay on IGROV1 ovarian was -54.7% (active); in the assay on OVCAR-3 ovarian, -96.9% (active); with HS 578T breast, -40.4% (active); in the assay with NCI/ADR-RES ovarian it was -65.1% (active).
With `COc1cc(-c2nn(-c3cccc(NC(=O)NCCNC(=O)c4cccc(C(F)(F)F)c4)c3)cc2-c2ccncc2)ccc1Cl`, the growth was 10.4% in the assay on SR leukemia; 21.4% with RPMI-8226 leukemia; 44.1% in the assay with OVCAR-8 ovarian; 85.1% with OVCAR-5 ovarian; 49.4% in the assay on OVCAR-4 ovarian; 49.9% in the assay on SK-OV-3 ovarian. Besides, the growth with IGROV1 ovarian is 57.3%; with OVCAR-3 ovarian it was 16.2%; with HS 578T breast, 24.1%; in the assay with NCI/ADR-RES ovarian it was 80.3%.
Turning to `Clc1ccc2c(c1)C(N1CCNCC1)=Nc1ccccc1O2`, the growth with SR leukemia is 3.72% (active); in the assay with RPMI-8226 leukemia it was 50%; with OVCAR-8 ovarian, 73.2%; with OVCAR-5 ovarian, 69%; in the assay with OVCAR-4 ovarian it was 41.1%; in the assay with SK-OV-3 ovarian it was 67%. Moreover, the growth in the assay on IGROV1 ovarian is 48.1%; in the assay with OVCAR-3 ovarian, 46.6%; with HS 578T breast, 60.7%; in the assay with NCI/ADR-RES ovarian, 62.8%.
